p53 reactivator: restores transcriptional activity of mutant p53; H1299 p53-A138V BP100-luciferase reporter, luminescence, 24 h; Potency, µM (doses to about 92.2 µM), for inactives: at the top dose activity change, positive = activation, most hits filed as activators; hit rate 0.063% among 320,000; AID 504706; further: potency means the concentration at half of the fitted maximal effect; % of control where 0% means no effect; nearly all actives have a fitted effect of over 45% in size
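H1299 (p53-null), stable ts p53-A138V + BP100-Luc; 1000 cells/well, Opti-MEM/10% FBS; cpd 4 pt, 1:5; 24 h, 37 deg C, 5% CO2; detection reagent 10 min RT; luminescence.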
IL2 activator: activates IL-2 in a cell-based reporter assay; hit rate 0.065% among 360,000; AID 652025; IL-2 activation reporter assay, cell-based qHTS; stimulated with anti-CD3/CD4/CD28 beads; in transgenic mouse T cells; activation, % (series mostly up to about 46 µM); in the data active means activation above about 50%; inconclusive means mostly about 30% to 49%; further: 0% is about no effect
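Readout is EGFP and DsRed signal by fluorescent plate cytometry after 18 h at 37 degrees C. Transgenic mouse T cells (750/well) received compound for 60 min before bead stimulation (anti-CD3, anti-CD4, anti-CD28); memory T cells served as non-tolerant control.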
Nrf2 activator: activators of Nrf2 (ARE) signaling. AREc32 ARE-luciferase reporter (MCF7-derived line), luminescence, 24 h. Potency, µM (titrated, usually from 46.1 µM), for the others: at the highest dose activation, most hits filed as activators. hit rate 0.31% among 410,000. AID 624171; further: potency means the concentration at half of the fitted maximal effect; % of control where 0% means no effect; nearly all actives have a fitted effect of over 65% in size
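ARE-driven firefly luciferase activity in AREc32 cells measured after a 24 hr compound exposure at 37 deg C, using Steady-Glo reagent and a 30 min room-temperature hold.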
BRCA1 expr act: BRCA1 expression activation; Potency, µM (titrated, usually from 46.1 µM), for the others: at the top dose activation, actives largely listed as activators; MCF7-BRCA1-FFLuc reporter, luminescence, 48 h; response scale: scaled: vehicle 0%, 10 µM genistein 100%; AID 624202; hit rate 1.1% among 380,000; further: potency means the concentration at half of the fitted maximal effect; nearly all actives have a fitted effect of over 80% in size
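Activators of BRCA1 expression were detected as increased firefly luciferase luminescence in engineered MCF7 cells after 48 h compound incubation. Signals were scaled to genistein 10 microM as full activation.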
A549 viability: counter-screen for Nrf2 inhibitors: cytotoxicity in A549 cells; Potency, µM (highest dose often 46 µM), for inactives: top-dose activity change, negative = cytotoxicity, usual class: inhibitors; A549 ARE-Fluc cells, CellTiter-Fluor viability, 18-24 h; hit rate 0.16% among 390,000; further: potency means the concentration at half of the fitted maximal effect; on the % scale 0 is the no-effect control and ±100 the full control effect
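A549 ARE-Fluc cells in 5% FBS OPTI-MEM, 5000 cells/well, rested 2 h then exposed to compounds in concentration-response for 18-24 h at 37 °C. Viability by CellTiter-Fluor fluorescence (Ex 405/Em 525) after 30 min; luciferase luminescence (BugLite, 15 min, RT) read afterwards.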
Nrf2 block: Nrf2 pathway inhibition; AID 504444; A549 ARE-Fluc reporter, luciferase luminescence, 18-24 h; hit rate 2.1% among 360,000; Potency, µM (top dose mostly 46 µM), for inactives: at the highest dose activity change, negative = inhibition, usual class: inhibitors; further: potency means the concentration at half of the fitted maximal effect; on the % scale 0 is the no-effect control and ±100 the full control effect; nearly all actives have a fitted effect of over 60% in size
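In this cell-based qHTS, ARE-driven firefly luciferase in A549 cells reports Nrf2 activity; the luminescent signal after BugLite lysis is the measured value, with a prior CellTiter-Fluor read for cell health.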
* hit, by the source's call; ? = inconclusive; / = not tested or not shown; [ ] = remark or other dose. Most compounds without a hit are left out; they make up all but 3.2% or so of the library. Unless noted, the call rests on the fitted dose curve; in most records, active means well fitted curve in the direction sought with a large enough effect; inconclusive means small, poorly fitted or top-dose-only effect, or another doubt; inactive means no such curve, though single readings can be large; an effect the other way counts as inactive or inconclusive.

SMILES | p53 reactivator | IL2 activator | Nrf2 activator | BRCA1 expr act | A549 viability | Nrf2 block
Cc1ccc(NC(=S)NC(NC(=O)C(C)(C)C)C(Cl)(Cl)Cl)c(C)c1 (stereo unspecified) | -2.7% | 0.9 | -0.6% | -31.4% | 15.4% | 2.9%
Cc1ccc(NC(=O)CNc2cccc(Br)c2)cc1S(=O)(=O)N1CCOCC1 | -1.0% | -0.1 | -0.5% | -35.8% | ? | 20.6µM*
Cc1nc2ccccn2c1C(=O)NNS(=O)(=O)c1ccc(C(C)(C)C)cc1 | -5.8% | -4.3 | -1.0% | -40.7% | -1.9% | 9.2µM*
O=C(CCc1ccccc1)Nc1cccc([N+](=O)[O-])c1 | 8.6% | -0.5 | ? | -8.3% | 1.7% | 22.8%
Cc1ccc(NC(=O)CSc2nccn2Cc2ccco2)cc1 | 4.3% | -2.2 | 2.5% | 10µM* | 7.0% | ?
Cc1ccc(NC(=O)/C(C#N)=C/c2cccs2)c(C)c1 | 22.7% | -0.4 | 11.1% | 3.98µM* | -3.4% | /
Cn1cccc1C(=O)NNC(=O)COc1ccccc1F | ? | -0.8 | 0.0% | 12.6µM* | 1.3% | ?
O=S(=O)(O)c1cccc2c(N=Nc3ccc(O)c4ncccc34)cccc12 | -5.9% | -3.9 | -0.7% | -11.5% | 11.6µM* | -39.2%
CCc1ccccc1N(C)C(=O)c1cc2c(Cl)nc3ccc(C)cc3c2s1 | / | / | -0.2% | / | -1.4% | 2.2%
Cc1nnc(-c2ccccc2)o1 | 0.7% | -0.1 | -0.3% | 8.1% | 1.8% | -6.8%
CC1(C)CCc2cc(S(=O)(=O)N3CCN(S(=O)(=O)c4c(F)cccc4F)CC3)ccc2O1 | ? | 7.8 | -0.2% | 7.94µM* | -2.1% | ?
O=C(Cn1c(=O)n(-c2ccccc2)c(=O)c2sc3ccccc3c21)NC1CCCC1 | / | / | -0.1% | 0.9% | -14.3% | 3.0%
COCCNC(=S)N(CCc1c(C)[nH]c2ccc(C)cc12)Cc1cc(OC)c(OC)c(OC)c1 | -5.4% | -4.9 | 7.5% | -39.2% | -16.6% | -8.6%
C=CCC[C@H](Cc1ccc(F)cc1)C(=O)OC[C@@H](C)NC(=O)[C@@H](CC=C)CC(=O)N[C@H](CO)Cc1ccccc1 | 3.5% | -2.6 | -0.3% | -45.5% | ? | 20.6µM*
COc1ccc(NC(=O)c2ccccc2SC)cc1OC | -2.3% | -2.0 | 0.3% | -0.3% | 12.3% | /
O=C1CCCC2=C1C1(CCSCC1)N=C(Nc1nc3ccccc3o1)N2 | / | / | / | / | 8.2% | -2.4%
Cc1nn(Cc2ccc(Cl)c(Cl)c2)c(C)c1NC(=O)c1cc(CC(C)C)on1 | -3.0% | -3.5 | 2.6% | -80.1% | ? | 8.2µM*
O=C(NCc1cccnc1)C(=O)NCC(c1cccnc1)N1CCN(c2ccccc2F)CC1 (stereo unspecified) | / | / | 2.6% | / | 10.7% | ?
COc1ccc(CNC(=O)CN2C(=O)CCCc3ccccc32)cc1 | / | / | 0.7% | / | 2.8% | ?
Cc1ccc2oc(C(=O)N(C)Cc3ccc(C)o3)c(C)c2c1 | ? | -4.4 | 25.3% | 47.6% | 3.0% | 5.5%
CC(c1ccc(F)cc1)n1c(-c2ccc3ccccc3n2)n[nH]c1=S (stereo unspecified) | 4.6% | -1.8 | -0.4% | -0.6% | -11.9% | ?
O=C1CCc2cc(S(=O)(=O)Nc3cc(F)cc(Cl)c3)c(F)cc2N1 | / | / | / | / | ? | 0.0%
Cc1c(C(=O)Nc2ccc(C(=O)O)cc2)nnn1-c1ccccc1 | / | / | -4.0% | / | 0.4% | /
Cn1c(NCc2ccccc2Cl)nc2ccccc21 | / | -1.9 | -0.2% | 3.55µM* | 1.6% | ?
CN(C)C=Nc1ncc2c3ccccc3n(CCN(C)C)c2c1C#N | -3.7% | -0.4 | 0.3% | -42.7% | -26.1% | ?
SMILES | p53 reactivator | IL2 activator | Nrf2 activator | BRCA1 expr act | A549 viability | Nrf2 block
CCOc1cc(N2CCOCC2)c(OCC)cc1NC(=O)c1cc(-c2ccco2)nc2ccccc12 | -2.7% | 1.1 | 3.9% | -53.9% | ? | 14.6µM*
Cc1ccc(C)c(CSc2nnc3[nH]c(=O)cc(-c4ccccc4)n23)c1 | / | / | -0.5% | / | -1.6% | /
CC(c1ccc(Cl)cc1)n1c(-c2ccc3ccccc3n2)n[nH]c1=S (stereo unspecified) | 9.4% | -2.3 | 0.1% | 3.2% | ? | 18.4µM*
CC(C)CN(C)C(=O)CCc1nnc(Cc2cccc(C(F)(F)F)c2)o1 | ? | -0.1 | 4.7% | 10µM* | -6.5% | ?
Cc1cccc(C(=O)Oc2ccccc2/C=N/NC(=O)c2ccc(NC(=O)C(C)(C)C)cc2)c1 | -4.2% | 0.0 | 3.7% | -38.7% | 0.2% | 1.3%
C=CCC[C@@H](Cc1ccc(F)cc1)C(=O)OC[C@@H](NC(=O)[C@@H](CC=C)CC(=O)N[C@@H](CO)Cc1ccccc1)C(C)(C)C | 4.6% | -0.4 | -1.4% | -46.3% | ? | 20.6µM*
CC(=O)N1CCN(c2ccc(NC(=O)c3cccc(Cl)c3)cc2)CC1 | 22.6% | -0.6 | 0.4% | 11.2µM* | -2.1% | ?
COc1ccc(C(CNC(=O)c2ccc(Cl)c(S(=O)(=O)N3CCCC3)c2)N2CCCC2)cc1 (stereo unspecified) | 6.5% | -0.3 | -0.2% | -26.4% | 1.5% | -3.9%
COc1cc(C(=O)NC2CCCc3c2cnn3-c2ccccc2F)cc(OC)c1OC (stereo unspecified) | -2.9% | -3.3 | 1.8% | -35.9% | -13.8% | 6.51µM*
CSc1ccc(/C=C/c2cc(=O)c3ccccc3[nH]2)cc1 | 9.4% | -0.2 | 4.2%[9.22 µM] | -47.2% | 2.0% | -15.2%
CN(C(=O)c1cccc(NC(=O)Cc2cccc([N+](=O)[O-])c2)c1)C1CCCC1 | 0.0% | 0.2 | 6.4% | -55.4% | -2.4% | 10.3µM*
COc1ccccc1NC(=O)CSc1ccc(-c2sc(C)nc2C)nn1 | / | / | 5.9% | / | -0.3% | /
CC(Oc1ccccc1)C(=O)NNC(=O)c1ccccn1 (stereo unspecified) | 26.3% | -0.4 | -0.5% | -81.5% | -10.5% | ?
CCOc1ccccc1NC(=O)c1cc(=O)c2ccc(C)cc2o1 | / | / | 24.4% | / | -0.4% | 9.0%
Cc1sc2ncnc(N3CCC(C(=O)NCC(=O)Nc4ccc(F)c(F)c4)CC3)c2c1C | -3.5% | -2.3 | 0.2% | -74.8% | ? | 18.4µM*
Cc1ccc(C)c(NC(=O)C(c2ccccc2)N2Cc3ccccc3C2=O)c1 (stereo unspecified) | / | / | 0.4% | / | 18.2% | 13.5%
CN1N/C(=C\c2ccccc2)N=C2C(=O)N(C)C(=O)N=C21 | / | / | / | -53.2% | 5.8µM* | ?
C[C@]12C=CC(=O)C=C1CC[C@@H]1[C@@H]2C(=O)C[C@@]2(C)[C@H]1CC[C@]2(O)C(=O)COC(=O)CCC(=O)O | -2.7% | -0.5 | -0.1% | -11.9% | -7.6% | ?
CCOc1cccc(C2CC(=O)Nc3cc4c(cc32)OCCO4)c1 (stereo unspecified) | / | / | -1.0% | / | -7.8% | 14.6µM*
Cc1ccc2cc(CN(CC(C)C)S(=O)(=O)c3cccc4nonc34)c(=O)[nH]c2c1 | 4.1% | 65.1* | -0.7% | -8.1% | -5.5% | -6.8%
CCn1c(=O)sc2cc(NS(=O)(=O)c3ccc(F)c(C)c3)ccc21 | / | / | 13.9% | / | -3.0% | 18.4µM*
